High-throughput results as filed in PubChem BioAssay.
RmlCD inh mix – RmlC and RmlD coupled enzyme inhibitors, primary screen, biochemical, 384-well, compound mixtures, retest; RmlC/RmlD coupled enzyme inhibition, 384-well mixture HTS; inhibition, % at 5.5 µM; 0.39% of 110,000 active; in the data active = inhibition above about 30%, passing the limit was not always enough; inconclusive = no clear call, values can overlap the other calls
HIV RNase H inh-1 – HIV-1 RT RNase H inhibitors, primary screen, biochemical, fluorescence; 1.9% of 65,000 active; RT-RNase H RNA/DNA duplex cleavage; inhibition, % at 10 µM; in the data active = inhibition above about 50%
HIV RNase H inh-2 – HIV-1 RT RNase H inhibitors, retest, confirmation, biochemical; Recombinant RT RNase H, fluorescent RNA/DNA duplex cleavage; inhibition, % at 10 µM; 39% of 1,000 active; shares compounds with HIV RNase H inh-1; in the data active = inhibition above about 48%; inconclusive = no clear call, values can overlap the other calls
RmlCD fluor art – counter-screen for RmlC/RmlD inhibitors: fluorescence artifact, dose response, artefact control, biochemical; shares compounds with RmlCD inh mix; RmlC/RmlD assay fluorescence artifact counter-screen; calls only; 96% of 360 active; call rule not given here;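 note: compound alone with no enzyme and no substrates present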
Each line names hits and unclear results; the compound was inactive in the other large screens (follow-up assays come after a bar, where shown). This excerpt belongs to a sample that is enriched for hits.

Cc1ccc(S(=O)(=O)Cn2nnnc2C(c2ccc(F)cc2)N2CCC(C(N)=O)CC2)cc1 (centres undefined)	none
CCOC(=O)c1ccc(-c2ccc(CO)o2)cc1	RmlCD inh mix 62 (no result: HIV RNase H inh-1) | RmlCD fluor art active
COc1ccc2cc3cc(C(=O)NCc4ccccn4)oc3nc2c1	none (no result: RmlCD inh mix)
C[N+](C)(C)C(Cc1ccccc1)C(=O)[O-] (centres undefined)	none (no result: HIV RNase H inh-1)
O=C(N[C@@H](Cc1ccccc1)C(=O)O)c1c(F)c(F)c(F)c(F)c1F	none (no result: HIV RNase H inh-1)
Cc1cccc(C)c1NC(=O)CSCC(=O)O	none (no result: RmlCD inh mix)
O=C(NC1CCCC1)c1ccc2nc(-c3ccco3)c(-c3ccco3)nc2c1	HIV RNase H inh-1 82.8 (no result: RmlCD inh mix) | HIV RNase H inh-2 inactive
Cc1nc2ccc(NC(=O)c3cccc(S(=O)(=O)N4CC(C)OC(C)C4)c3)cc2s1 (centres undefined)	none (no result: HIV RNase H inh-1)
Cc1ccc2c(CSc3nc4ccccc4c(=O)n3CCCO)cc(=O)oc2c1	none (no result: RmlCD inh mix)
COc1ccc(N2CCN(Cc3cc(=O)oc4ccc(Cl)cc34)CC2)cc1	none
C/C=C/C(=O)Nc1cccc(C2=NOC3(C2)C[C@@H](C(N)=O)N(C(=O)/C(C)=C/C)C3)c1 (some centres undefined)	none (no result: HIV RNase H inh-1)
NC(=O)[C@@H]1CCOc2c(I)cc([N+](=O)[O-])cc2C(=O)N[C@@H](CO)C(=O)NCC(=O)N1	none (no result: HIV RNase H inh-1)
Cc1cc(=O)oc2cc(NS(=O)(=O)c3ccccc3)ccc12	none (no result: RmlCD inh mix, HIV RNase H inh-1) | RmlCD fluor art active
CCn1c(-c2ccc(C(C)(C)C)cc2)n[nH]c1=S	HIV RNase H inh-1 64 | HIV RNase H inh-2 inactive
O=S(=O)(c1cc(Cl)ccc1Cl)N1CC2CCCN2c2ccc(C(F)(F)F)cc21 (centres undefined)	none (no result: HIV RNase H inh-1)
CC(C)CCNC(=O)c1cc(-c2ccco2)nc2ccccc12	none (no result: HIV RNase H inh-1)
O=Cc1ccc(O)c(O)c1	none (no result: HIV RNase H inh-1)
CN(C)CCNC(=O)c1cc2c(s1)-c1ccccc1OC2	RmlCD inh mix 161 (no result: HIV RNase H inh-1) | RmlCD fluor art active
COc1cccc(C(c2sc3nc(C)nn3c2O)N2CCc3ccccc3C2)c1 (centres undefined)	HIV RNase H inh-1 81.5 | HIV RNase H inh-2 inactive
CCCc1cc(=O)oc2c3c(c4c(c12)OC(C)(C)C=C4)OC(C)C(C)C3O (centres undefined)	none (no result: HIV RNase H inh-1)
COCCn1c(-c2ccc(-c3ccccc3Cl)o2)nc2c1c(=O)[nH]c(=O)n2CC(C)C	RmlCD inh mix 143.8, HIV RNase H inh-1 73.0 | HIV RNase H inh-2 72.6 | RmlCD fluor art active
Cc1cc(NC(=O)c2cc(-c3ccccc3)on2)n(-c2ccccc2)n1	none
COc1ccc(-c2cc(C(=O)N3CCN(c4ccccc4)CC3)no2)cc1OC	none (no result: HIV RNase H inh-1)
O=C(NC1CCS(=O)(=O)C1)c1ccccc1C(=O)c1ccccc1 (centres undefined)	none
Cn1c(C(=O)NCc2ccccn2)cc2c(=O)n(C)c3ccccc3c21	none
O=C(NCCc1c[nH]c2ccccc12)[C@@H]1C[C@H]1[C@@H](NP(=O)(c1ccccc1)c1ccccc1)c1ccccc1	none (no result: HIV RNase H inh-1)
CCOC(=O)c1sc(NC(=O)CSc2nc3c(cc2C#N)CCCCCC3)c(C#N)c1C	HIV RNase H inh-1 73 | HIV RNase H inh-2 inconclusive
COc1cccc(/C=N/n2c(C)c3c(C)nnc(C)c3c2C)c1O	none (no result: RmlCD inh mix)
CCOC(=O)c1c(NC(=O)CNCCOC)sc2c1CCCC2	none (no result: HIV RNase H inh-1)
Nc1sc2c(c1C(=O)NC1CCS(=O)(=O)C1)CCC2 (centres undefined)	HIV RNase H inh-1 66 | HIV RNase H inh-2 74
COc1ccc(C[C@H]2c3cc(O)c(OC)cc3CC[N+]2(C)[O-])cc1O (some centres undefined)	none (no result: HIV RNase H inh-1)
CCn1c2ccccc2c2nnc(SCc3ccccc3)nc21	none
C=CCOc1ccc(CC2C(=O)N(C)C(=O)N(C)C2=O)cc1	HIV RNase H inh-1 56 | HIV RNase H inh-2 88
CCCCn1c(=O)[nH]c(=O)c2c1nc(-c1ccc(-c3ccccc3Br)o1)n2CCOC	none (no result: HIV RNase H inh-1)
COC(C/C=C\[C@H](O)COCc1ccccc1)OC	none (no result: HIV RNase H inh-1)
Oc1c(C(c2cccc(F)c2)N2CCN(Cc3ccccc3)CC2)sc2ncnn12 (centres undefined)	none
CCOC(=O)c1c(-c2ccco2)csc1NC(=O)CSc1nnc(N)s1	none (no result: HIV RNase H inh-1)
COc1ccc(C(=O)NC(C)(C)C)cc1S(=O)(=O)N1CCCC1	none (no result: HIV RNase H inh-1)
Cn1cc(C2NC(=O)c3c(sc4c3CCCC4)N2)c2ccccc21 (centres undefined)	HIV RNase H inh-1 69 (no result: RmlCD inh mix) | HIV RNase H inh-2 inconclusive
O=C(Nc1ccc2nc(-c3ccccc3)[nH]c2c1)c1ccco1	none (no result: HIV RNase H inh-1)
Cc1nnc(SC2CC(=O)N(c3ccccc3)C2=O)s1 (centres undefined)	none (no result: HIV RNase H inh-1)
Cc1cc(NC(=O)CSc2nc(C(C)C)nc3sc4c(c23)CCCC4)no1	HIV RNase H inh-1 70 | HIV RNase H inh-2 inactive
CCN(CCNC(=O)CN1CCN(Cc2ccc(Cl)cc2)C1=O)c1ccccc1	none
CNC(=O)c1c(N)sc2c1CCCCC2	HIV RNase H inh-1 84 | HIV RNase H inh-2 inconclusive
COc1ccccc1-c1nnc2n1N=C(c1ccc(O)c(O)c1)CS2	HIV RNase H inh-1 94 | HIV RNase H inh-2 58
O=c1cc(-c2ccccc2)c2ccc(O)c(CN3CCCCC3)c2o1	none
COC(=O)c1cccc(N2C(=O)C(Cl)=C(N3CCOCC3)C2=O)c1	HIV RNase H inh-1 83 | HIV RNase H inh-2 62
Cc1cc(=O)oc2cc(OC(=O)CCN3C(=O)c4ccccc4C3=O)ccc12	none (no result: RmlCD inh mix, HIV RNase H inh-1) | RmlCD fluor art active
CCOC(=O)c1cnc(SCC(=O)Nc2sc(C)c(C)c2C#N)nc1N	HIV RNase H inh-1 63 | HIV RNase H inh-2 inactive
Cc1ccc2c(=O)c(CN(C)C3CCN(C)CC3)c(C)[nH]c2c1C	none (no result: RmlCD inh mix)
Cc1c(NS(=O)(=O)c2cccc3nsnc23)c(=O)n(-c2ccccc2)n1C	none (no result: RmlCD inh mix)
Cc1noc(NS(=O)(=O)c2ccc(NC(=O)CSc3nc4c(cc3C#N)CCC4)cc2)c1C	HIV RNase H inh-1 78 | HIV RNase H inh-2 inconclusive
CO/N=C(\C(=O)N[C@@H]1C(=O)N2C(C(=O)O)=C(COC(N)=O)CS[C@H]12)c1ccco1	none
COc1ccc2cc3cc(C(=O)NCCN4CCN(c5ccccc5F)CC4)oc3nc2c1	none (no result: RmlCD inh mix) | RmlCD fluor art inactive
CCOC(=O)N1CCN(C(=O)CS(=O)(=O)c2cn(Cc3ccc(F)cc3)c3ccccc23)CC1	none
CC(C)OCCCN1C=C2C(=O)C(C)(OC(=O)CCc3ccccc3)C(=O)C=C2C=C1c1ccc(C#N)cc1 (centres undefined)	none (no result: HIV RNase H inh-1)
CC(Oc1c(Cl)cccc1Cl)C1=NCCN1 (centres undefined)	none (no result: HIV RNase H inh-1)
CC(C)CC(c1nnnn1Cc1ccccc1)N1CCN(C(=O)c2ccco2)CC1 (centres undefined)	none
CCO[C@@H]1OC(C(=O)O)=C[C@H](c2ccc(Br)cc2)[C@H]1CCCO	none (no result: HIV RNase H inh-1)
COc1ccccc1OCCn1c(C(C)O)nc2ccccc21 (centres undefined)	HIV RNase H inh-1 65 | HIV RNase H inh-2 inactive
Cc1cccc(NC(=O)Cn2c(C)c(C#N)c3ccccc32)c1C	HIV RNase H inh-1 72 | HIV RNase H inh-2 63
O=C(NCCc1ccccc1)C1CCCN(S(=O)(=O)c2cccs2)C1 (centres undefined)	none
C#CCNC(=O)C1=C[C@H](c2ccc(C(F)(F)F)cc2)C[C@H](OCc2ccc(CO)cc2)O1	none (no result: HIV RNase H inh-1)
O=C(NCc1ccco1)c1ccc2nc3sc4c(c3c(=O)n2c1)CCCC4	RmlCD inh mix 46 | RmlCD fluor art active
